Reference: PubChem BioAssay (NCI)
The panel holds about 79,000 compounds, 15% with a hit somewhere; the sample as a whole holds those more often. A number with no mark means an inactive call. Calls of active or inactive are those of the source. Cut-off read from the data, not from the text of the source: active = growth inhibition above about 70%; inactive = the rest. Where a SMILES comes first, the peptide text is derived from it. [ ]: non-standard residue; d: D form. The star is where a group is joined. ξ: configuration not given here. Cbz = O=C(OCc1ccccc1)*; ξNva = CCCC(N)C(=O)O

Columns and labels:
[1] = NCI Yeast Anticancer Drug Screen. Data for the rad50 strain (AID 155);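 note: 0% = growth of vehicle-only cultures of the same strain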; conditions: S. cerevisiae rad50 strain growth inhibition; at 50.0 µM; hits give high values
Procedure, shortened: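 DNA repair mutant yeast, compound exposure, growth read-out; inhibition is taken relative to vehicle.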

[2] = NCI Yeast Anticancer Drug Screen. Data for the mec2-1 strain (AID 157); conditions: S. cerevisiae mec2-1 strain, at 50.0 µM, hits give high values
Procedure, shortened: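 Readout is yeast growth inhibition, normalised to vehicle-treated controls, in the mec2-1 strain exposed to compound.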

[3] = NCI Yeast Anticancer Drug Screen. Data for the sgs1 mgt1 strain (AID 161);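 note: 0% = growth of cultures given vehicle only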; conditions: S. cerevisiae sgs1 mgt1 strain, at 50.0 µM, hits give high values
Procedure, shortened: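 This yeast growth screen uses a strain with defined DNA-repair lesions; compound-treated growth is compared with vehicle-treated growth.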

[4] = NCI Yeast Anticancer Drug Screen. Data for the cln2 rad14 strain (AID 165);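 note: 0% = growth equal to vehicle treated cultures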; conditions: S. cerevisiae cln2 rad14 strain, at 50.0 µM, hits give high values
Procedure, shortened: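 Relative to vehicle controls, growth inhibition of compound-treated cln2 rad14 yeast was recorded.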

[5] = NCI Yeast Anticancer Drug Screen. Data for the bub3 strain (AID 167); conditions: S. cerevisiae bub3 mutant strain, at 50.0 µM, hits give high values
Procedure, shortened: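 In this screen, a yeast mutant lacking normal mitotic checkpoint function is challenged with compound. Relative growth versus vehicle gives the inhibition value.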

[6] = NCI Yeast Anticancer Drug Screen. Data for the mlh1 rad18 strain (AID 175); conditions: S. cerevisiae mlh1 rad18 strain growth inhibition; at 50.0 µM; hits give high values
Procedure, shortened: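 Test agents were incubated with a yeast strain of defined genotype (DNA damage repair defect). Inhibition of growth was derived by comparison with vehicle-exposed cultures.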

SMILES	growth inhibition [1]	growth inhibition [2]	growth inhibition [3]	growth inhibition [4]	growth inhibition [5]	growth inhibition [6]
CC(=O)OC[C@@H](OC(C)=O)[C@@H](OC(C)=O)[C@H]1OC[C@@H]2C[C@H]([C@H]1OC(C)=O)N(Cc1ccccc1)O2	-18.9%	-13.8%	-7.75%	4.25%	-9.8%	-0.3%
O=C(CSc1nc2[nH]ncc2c(=O)[nH]1)c1ccc(Cl)cc1	-37.2%	-36.6%	-27.2%	3.5%	11.4%	-34.2%
[Zn+2].c1ccc(-c2c3nc(c(-c4ccccc4)c4[n-]c(c(-c5ccccc5)c5nc(c(-c6ccccc6)c6[n-]c2c2ccccc62)-c2ccccc2-5)c2ccccc42)-c2ccccc2-3)cc1	-37.5%	-36.4%	-32.6%	-6.55%	-23.9%	-36.8%
Cc1ccc(SCC(OCn2cnc3c(Cl)nc(N)nc32)[C@H](C)F)cc1 (stereo partly specified)	32.2%	23.4%	56.5%	24.9%	66%	-50.9%
CCCCCCCCCCS(C)(=O)=O	-19.4%	-3.95%	-7.25%	-16.4%	-24.9%	-24.6%
CCc1cccc(CC)c1N1C(=O)C(=O)C(C(C)=O)C1=O (stereo unspecified)	-4.05%	-4.45%	7.6%	-24.5%	-1.25%	8.45%
O=C(Nc1ccc(CCO)cc1)Nc1ccc(Cl)cc1[N+](=O)[O-]	-6.35%	34.9%	25.8%	-18.7%	21.6%	17.6%
CC(C)c1ccccc1[S+]1OC(C)(C)c2ccccc21 (stereo unspecified)	-4.9%	21.9%	6.95%	9.45%	-1.5%	-38.7%
CCCCCCCCOc1ccc(C=Nc2ccc(C)cc2)cc1	-2.05%	19.3%	0.45%	-9.8%	16.9%	13%
Nc1ccnc(Cl)n1	-2.45%	-6.05%	-13.2%	0.4%	0.4%	-0.95%
CCCC(NC(=O)OCc1ccccc1)C(=O)NCC(=O)O (stereo unspecified) (Cbz-[ξNva]-Gly-OH)	24.6%	7.2%	6.05%	23.4%	8.7%	8.55%
CCOC(=O)c1c(Br)c(-c2ccc([N+](=O)[O-])cc2)c(Br)n1C	11.4%	-7.4%	-0.15%	-0.15%	-2.1%	-5.2%
COC(=O)CCC(C)C1CCC2C3CCC4CC5CCC4(C)C3(O5)C(Br)C(Br)C12C (stereo unspecified)	-11.8%	-48.1%	-32.5%	-33%	-25.5%	-4.8%
Cc1cc(N(CCC#N)S(=O)(=O)c2ccccc2)ccc1C=O	25.9%	-34.1%	13.9%	-9.05%	-9.15%	-4.15%
O=c1cc(-c2ccccc2)[nH]c2ccc(N3CCOCC3)cc12	-37.7%	0.25%	-41.6%	-18.9%	-15.8%	-31.4%
CCc1c([N+](=O)[O-])c2cc([N+](=O)[O-])ccc2n1C	3.35%	8.85%	-7.65%	-1.65%	2.8%	8.75%
CC(C)c1ccc(C(O)C2CC2)cc1 (stereo unspecified)	-14.3%	-40.8%	-15.2%	3.05%	-19.6%	-11.6%
CC(C)C1NC(=O)NC1=O (stereo unspecified)	-4%	-23.2%	-3.7%	10.7%	0.65%	-4.4%
CC1=C(c2ccccc2)C(c2ccccc2)c2ccccc21 (stereo unspecified)	17.3%	26.7%	33.6%	51.4%	54.4%	85.6% (active)
C=CCSc1nc2ccc(NCn3c(=S)sc4cc([N+](=O)[O-])ccc43)cc2s1	12.6%	14.4%	30.9%	14%	3.4%	31.9%
Nc1ccnc2cc(Cl)ccc12	17.4%	4.45%	3.3%	2.6%	-4.05%	26.6%

SMILES	growth inhibition [1]	growth inhibition [2]	growth inhibition [3]	growth inhibition [4]	growth inhibition [5]	growth inhibition [6]
C/C(CC(C)C)=N\NC(=O)Nc1ccccc1Cl	4.5%	5.7%	-2.4%	-3.85%	26.7%	6.35%
Cc1ccc(S(=O)(=O)C2(NC(=O)C3CC3)CC2)cc1	-6.5%	-12.1%	-26.2%	-11.1%	-30.7%	-5.7%
[O-][N+](=Nc1ccccc1)c1ccccc1	1.2%	1.35%	35.9%	-0.9%	3.75%	24%
O=c1[nH]c(-c2ccncc2)nnc1-c1ccc(Cl)cc1	-4.4%	-8.1%	-11.5%	-26.9%	2.15%	-14.1%
O=C(O)C(C(=O)O)C(O)c1c2ccccc2cc2ccccc12 (stereo unspecified)	-10.3%	16%	-4.35%	-47.6%	0.6%	-1.05%
Cc1ccc(-c2cc(=O)c3cc(C)c(C)c(C(=O)O)c3o2)cc1C	11.6%	20.6%	30.5%	23.5%	6.25%	20.7%
N#CCCC(CC#N)C1([N+](=O)[O-])CCCCC1 (stereo unspecified)	23.8%	29.2%	7.85%	53.1%	32.8%	3.55%
CCCCCOC(C)(OCCCCC)OCCCCC	7%	13.6%	-4.2%	2.8%	9.6%	7.5%
NCCNc1nc(NCCN)nc(N(CCN)CCN)n1	4.85%	-4.9%	7.6%	9%	-17.3%	4.05%
CC[N+](C)(CC)CCOC(=O)C(c1ccccc1)C(O)C1CC=CCC1 (stereo unspecified)	7.15%	-6.3%	-5.65%	-30.6%	-1.45%	2.3%
CCOC(=O)c1c(O)[nH]c(=O)c(CC)c1C	-13.2%	-29.3%	-45.8%	-16.4%	-30.8%	-4.1%
COc1cc(/C=C/C=C2\CC(C)C/C(=C\C=C\c3ccc(O)c(OC)c3)C2=O)ccc1O (stereo unspecified)	9%	8.3%	6.05%	18.2%	0.85%	8.2%
Fc1ccccc1/C=C/c1cnnc2ccccc12	19.9%	11.1%	16.1%	-20.4%	5.2%	3.15%
CC(C)C(=O)Nc1ccccc1-c1ccccc1	14.3%	-1.45%	-9.35%	-1.4%	0.05%	8.8%
CCOP(=O)(OCC)C1OCC(O)C(C2OC(P(=O)(OCC)OCC)OCC2O)O1 (stereo unspecified)	7.95%	4.4%	2.45%	0.85%	-1.55%	7.25%
CCCCNCC1C(O)CCC2CN3CCc4c([nH]c5ccccc45)C3CC21 (stereo unspecified)	15.9%	5.85%	11.3%	9.9%	6.05%	16.9%
CCOC(=O)C(Cc1c[nH]c2ccccc12)NC(=O)C1(O)C(O)C2(CC)C=CCN3CCC4(c5cc(C6(C(=O)OC)CC7CC(CC)CN(CCc8c6[nH]c6ccccc86)C7)c(OC)cc5N(C)C14)C32 (stereo unspecified)	20.8%	20.2%	7.75%	32.4%	17%	6.2%
CCc1nnc2ncccn12	-1.15%	-10.9%	4.25%	-5.95%	10.4%	-2.9%
O=C(O)C(Cc1ccc2c(c1)CCC2)(Cc1ccc2c(c1)CCC2)C(=O)O	26.9%	13.3%	-4%	33.3%	22.8%	12.1%
Cc1c2ccccc2c(CN(C)CC(=O)NCC(=O)NCC(=O)O)c2ccccc12	97.5% (active)	97.7% (active)	97.5% (active)	97.5% (active)	98.2% (active)	98.5% (active)
